Laboratory results from publication PMC4336329 (PLoS ONE, 2015).
The campaign covered roughly 310,000 compounds. About 14,000 (4.5%) showed an effect of 50% or more. Effects have a minus sign here. The sample as a whole holds a higher share of strong results than the screen did.

target: human ether-à-go-go-related gene (hERG) potassium channel (human, UniProt Q12809); assay: primary screen, population patch clamp on CHO cells stably expressing hERG; higher = less effect of the substance
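Also: peak tail current of the secondary pulse compared with the same well before compound.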

Sequence of human ether-à-go-go-related gene (hERG) potassium channel (Q12809 whole entry, looked up): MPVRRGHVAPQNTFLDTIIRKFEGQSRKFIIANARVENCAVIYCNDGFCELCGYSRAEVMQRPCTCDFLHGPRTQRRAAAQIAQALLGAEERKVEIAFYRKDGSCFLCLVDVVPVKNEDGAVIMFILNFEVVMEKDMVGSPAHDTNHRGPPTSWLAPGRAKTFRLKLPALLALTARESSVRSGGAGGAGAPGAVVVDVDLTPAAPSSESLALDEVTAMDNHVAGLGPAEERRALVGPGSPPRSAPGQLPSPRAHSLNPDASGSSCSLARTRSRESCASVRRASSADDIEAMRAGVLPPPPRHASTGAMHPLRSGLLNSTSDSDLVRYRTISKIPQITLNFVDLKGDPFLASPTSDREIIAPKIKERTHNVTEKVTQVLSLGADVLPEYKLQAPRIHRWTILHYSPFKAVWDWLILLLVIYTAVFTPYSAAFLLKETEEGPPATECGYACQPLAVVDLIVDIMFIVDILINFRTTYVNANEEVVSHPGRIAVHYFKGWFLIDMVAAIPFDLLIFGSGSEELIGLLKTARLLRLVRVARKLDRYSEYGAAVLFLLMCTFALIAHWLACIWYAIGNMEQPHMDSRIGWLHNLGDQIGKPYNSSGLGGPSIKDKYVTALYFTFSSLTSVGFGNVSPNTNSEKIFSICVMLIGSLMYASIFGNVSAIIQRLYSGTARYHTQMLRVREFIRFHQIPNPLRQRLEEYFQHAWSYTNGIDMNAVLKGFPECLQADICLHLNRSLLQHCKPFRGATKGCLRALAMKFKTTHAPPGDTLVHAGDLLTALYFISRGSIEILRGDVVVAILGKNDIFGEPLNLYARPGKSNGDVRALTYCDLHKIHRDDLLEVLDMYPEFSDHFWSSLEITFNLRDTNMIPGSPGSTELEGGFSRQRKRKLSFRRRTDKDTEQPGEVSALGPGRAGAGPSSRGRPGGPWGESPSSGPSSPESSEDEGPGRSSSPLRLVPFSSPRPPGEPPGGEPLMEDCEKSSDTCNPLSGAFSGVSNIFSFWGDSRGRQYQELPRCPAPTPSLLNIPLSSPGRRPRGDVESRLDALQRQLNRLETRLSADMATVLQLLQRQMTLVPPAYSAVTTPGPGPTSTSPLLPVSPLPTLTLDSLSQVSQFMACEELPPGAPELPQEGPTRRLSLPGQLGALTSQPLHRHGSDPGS

Compound | hERG current change (%, negative = inhibition) at 10uM [%]
CCCCn1cnc2c(oc3nc4c(cc32)CCCC4)c1=O | -55.5
CCc1ccc(C(=O)OCC(=O)c2c(N)n(CC(C)C)c(=O)n(C)c2=O)cc1 | -0.249
Cc1cccc(NC(=O)CCN2CCN(C/C=C/c3ccccc3)CC2)c1.Cl | -74
CCc1ccc(CN2CCC(Oc3ccc(C(=O)N4CCCC4)cc3)CC2)cc1 | -81.3
CC(Sc1nnc(-c2ccncc2)n1C)C(=O)NCC1CCCO1 (stereo not shown) | 4.42
Nc1c(C=C2C=CC(=O)C=C2)c(=O)nc2sc(CC(=O)N3CCCCC3)nn12 | 15.6
Cc1cc(=O)[nH]c2nnnn12 | 4.44
CCOC(=O)/C=C/c1cnn(-c2ccccc2)c1 | 3
CCn1c(SC)nnc1-c1nn(-c2ccccc2)ccc1=O | 11.3
Cn1cc(CN2CCN(c3cnccn3)CC2)c(-c2cccc(Cl)c2)n1 | 6.29
CCCCOC1CC(c2ccc(OCc3ccc(OC)cc3)c(OC)c2)N(C)O1 (stereo not shown) | 3.47
O=C(O)CC(CC(=O)Nc1ccc(C(=O)O)cc1)c1ccccc1 (stereo not shown) | 12.9
O=C(Nc1cccc(-c2cccc(F)c2)c1)C1CCN(Cc2ccc(CO)o2)CC1 | -70.3
O=C(c1cc(COc2cccc(C(F)(F)F)c2)on1)N1CCC(c2ccccc2)CC1 | 6.79
CCOC(=O)c1cnc2c(OC)cccc2c1Nc1ccc2c(c1)OCCO2 | -56.3
Cc1ccc(S(=O)(=O)NCCNC(=O)c2ccccc2)cc1 | 12.4
CSc1cccc(NC(=S)N2CCC(N(C)C3CCCC3)CC2)c1 | -29.2
O=C(CSc1nc2ccc(N3CCOCC3)cc2c(=O)n1CCc1ccccc1)NCC1CCCO1 (stereo not shown) | -47
Cc1cc(S(=O)(=O)Nc2ccc3c(c2)n(C)c(=O)n3C)ccc1F | -0.399
Cc1nnc(N/N=C/c2ccc(-c3ccccc3F)o2)n1N.Cl | -40.3
CCN(CCNC(=O)C1CCN(S(=O)(=O)CC)CC1)c1ccccc1 | -16.9
Cc1nc(C)n(C(C)CNS(=O)(=O)c2ccc(Cl)cc2)n1 (stereo not shown) | 13.9

Compound | hERG current change (%, negative = inhibition) at 10uM [%]
CCc1ccc(NC(=O)CSc2nc(=O)n(CCCN3CCOCC3)c3c2CCC3)cc1 | -40
COc1cccc2c(Cl)c(CCCl)c(C)nc12 | 10.2
CCOC(=O)c1c(NC(=O)CCCN2CCOCC2)sc2c1CC(C)(C)OC2 | -9.14
COc1ccccc1/C=N/NC(=O)CC(=O)NCc1cccnc1 | 7.63
CC(=O)Nc1ccc(N/C(N)=N/c2nc(C)cc(C)n2)cc1 | 14
C[C@@H]1CC[C@]2(O[C@H](CCO)C[C@@H](O)[C@@H]2O)O1 | 0.536
CCCN(C(=O)CSCc1ccccc1C)c1c(N)n(Cc2ccccc2)c(=O)[nH]c1=O | -4.64
CCc1nnc(NC(=O)CSc2nnc(CNc3ccc(OC)cc3)n2CC)s1 | 13.1
CCOc1ccc(CCNC(=O)CSc2cc(=O)n(C)c3cc(Cl)ccc23)cc1OCC | -3.7
Cc1cccc(NC(=O)CNC(=O)c2ccc(-n3cncn3)c([N+](=O)[O-])c2)c1C | -9.18
Cc1nn(-c2ccccc2)c(N)c1Sc1cccc([N+](=O)[O-])c1.Cl | -65.9
CN(C)c1cccc(C(=O)Nc2nnc(Cc3ccccc3)s2)c1 | 0.344
Cn1c(=O)n(C)c2cc(C(=O)c3ccccc3)ccc21 | -1.74
Cn1c(-c2cccc3ccccc23)n[nH]c1=S | 21.9
OCCC1CN(Cc2ccc(-c3ccco3)cc2)CCN1Cc1ccsc1 (stereo not shown) | -53.8
Nc1ccccc1NC(=O)NC(=O)c1ccccc1 | 12.5
CN(Cc1ccc(F)cc1)C(=O)c1cc(COc2ccc(F)cc2F)on1 | 1.65
CC(=O)c1cccc(OCC(=O)N2CCN(c3ccc(C(F)(F)F)cn3)CC2)c1 | -16.3
COc1ccc(C(=O)Nc2nnc(S(=O)(=O)N3CCOCC3)s2)cc1 | -3.02
OC1(c2ccc3c(c2)OCO3)CCN(Cc2ccccn2)CC1 | -6.96
Cc1ccc(/C(O)=C2/C(=O)C(=O)N(c3ccccn3)C2c2ccc([N+](=O)[O-])cc2)cc1 (stereo not shown) | 8.83
O=C(Cc1ccc(F)cc1)NCCS(=O)(=O)N1CCN(c2ccccc2)CC1 | 5.42

Compound | hERG current change (%, negative = inhibition) at 10uM [%]
CCOc1cc(N2CCOCC2)c(OCC)cc1NC(=O)CN1C(=O)NC(C)(C2CC2)C1=O (stereo not shown) | 26.8
O=C(c1ccc(N2CCCCC2)c([N+](=O)[O-])c1)N1CCN(S(=O)(=O)c2ccccc2)CC1 | -49.9
CCN(CC)S(=O)(=O)c1ccc(C(=O)NCc2nnc(SCC(=O)OC)n2C)cc1 | -1.87
CC1(C)CC(=O)C2=C(C1)NC(=O)CC2c1cc(F)ccc1F (stereo not shown) | -21.6
O=C(c1ccc(Cn2cc(Cl)cn2)cc1)N1CCN(c2ccccc2)CC1 | -58.4
O=C(NC1CCN(Cc2ccccc2)CC1)C1CCN(S(=O)(=O)c2ccc(Cl)cc2)CC1 | -73.2
CN(C)CCCN(C(=O)c1ccc(S(=O)(=O)N2CCCC2)cc1)c1nc2ccc(Br)cc2s1.Cl | -47.9
O=C(Cn1nc(-c2ccc(Cl)cc2)ccc1=O)NCCCN1CCN(Cc2ccccc2)CC1 | -64.2
COc1cc(NC(=S)NCCc2c[nH]c3ccccc23)c(OC)cc1Cl | 10.1
CCOc1ccc(Br)cc1CNCc1cccnc1 | -10.2
CCc1ccc(CNC(=O)C2CCCN(c3nn4c(=O)cc(C)nc4s3)C2)cc1 (stereo not shown) | -36.2
C/C(=N\NC(=O)c1cccc(S(=O)(=O)N2CCOCC2)c1)c1ccc(O)cc1 | 11.4
O=C(CNC(=O)c1ccco1)NCC(=O)OCc1ccc(C(=O)Oc2ccc(Cl)cc2)cc1 | 9.73
CCN(CC1CCCN(CCc2cccc(OC)c2)C1)C(=O)c1ccc(COC)o1 (stereo not shown) | -71
COc1ccc(C)cc1NC(=O)COC(=O)c1ccc2ccccc2n1 | 3.24
COc1ccc(-c2cc(C(=O)N3CC(C)CC(C)C3)c3ccccc3n2)cc1 (stereo not shown) | 5.7
O=C(Nc1ccccc1C(=O)O)c1ccccc1 | 8.69
O=c1c2ccccc2nc(-c2ccoc2)n1CCc1ccccc1 | -3.87
CCCCOC(=O)Nc1ccc(S(=O)(=O)Nc2ccc([N+](=O)[O-])cc2)cc1 | 9.83
CC(=O)c1c(N2CCN(C)CC2)nc(=S)n(-c2cc(C)ccc2C)c1C | 28.7
CSc1ccc(C2NC(=O)c3c(sc4c3CCN(C)C4)N2)cc1 (stereo not shown) | -60.6
OC(CSc1ccccc1Cl)CN1CCN(c2ccc(F)cc2)CC1 (stereo not shown) | -57.4

Compound | hERG current change (%, negative = inhibition) at 10uM [%]
Cc1cccc(-c2nnc(SCc3ccc(C#N)cc3)n2Cc2ccco2)c1 | -89
O=C(NC1CCCC1)C(c1ccc(Cl)cc1)N1CCN(C2CCCCC2)CC1 (stereo not shown) | -59.3
Cc1cc(-n2c(=O)c(C#N)cc3c(=O)n4cccc(C)c4nc32)no1 | -65.1
CCCN1CCN(C(=O)c2ccc3nc(CC)c(CC)nc3c2)CC1 | 1.54
O=C(CCC(=O)c1cccs1)NCc1cccc(C(F)(F)F)c1 | -7.88
O=C(c1cc2ccccc2o1)N1CCC(N2CCC(C(=O)N3CCCC3)CC2)CC1 | -55.7
Cc1ccc(C(=O)N/C(=C/c2ccco2)C(=O)N2CCOCC2)cc1 | -12.7
COc1cccc(CN(C)C(=O)CCN(c2ccccc2)S(=O)(=O)c2ccc(C)cc2)c1OC | -30.4
Cl.OC1(c2ccc(F)cc2)CCN(Cc2ccccc2)C1 (stereo not shown) | -15.1
OCCC1CN(Cc2cnc(-c3ccc(Cl)cc3)nc2)CCN1C1CCCC1 (stereo not shown) | -73.5
Cc1ccsc1C(=O)N1CCN(c2ncc(C(F)(F)F)cc2Cl)CC1 | -21
CCC(Sc1nncn1C)C(=O)Nc1nnc(-c2ccccc2Cl)s1 (stereo not shown) | -11
CC1CCCC(C)N1CC(O)COc1ccc(Cl)cc1 (stereo not shown) | -65
CCOC(=O)C1(CC)CC(CSc2nc3ccccc3[nH]2)OC1=O.Cl (stereo not shown) | -2.61
Cc1cc(C)cc(NC(=S)NCc2ccc(S(N)(=O)=O)cc2)c1 | 8.2
COCCn1c(Cc2ccccc2)nnc1SCC(=O)Nc1cc(C)on1 | -5.36
COc1ccc(S(=O)(=O)Nc2cc3c4c(c2)CCN4C(=O)CC3)cc1OC | -7.56
CCOC(=O)CN(C(=O)COc1nc(-c2ccccc2)cc(C)c1C#N)c1ccc(F)cc1 | 1.18
COc1ccc(CCNC(=O)CCCN2C(=O)c3ccccc3C2=O)cc1 | 2.74
